# Screens: PubChem, National Center for Advancing Translational Sciences (NCATS)
# GLP-1R inv ag: acts as inverse agonist at human GLP-1 receptor; P43220; HEK293 GLP-1R CRE-luciferase, luminescence, 24 h; GLP-1R form is constitutively active; Potency, µM (titrated, usually from 38.3 µM), without a hit: at the highest dose activity change, negative = inhibition, hits mostly inhibitors; actives 1.6% (n = 410,000); AID 624417; further: on the % scale 0 is the no-effect control and ±100 the full control effect; nearly all actives have a fitted effect of over 55% in size
#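 GLP-1R inverse agonism mode: basal reporter luminescence in engineered HEK293 cells measured after one day of compound exposure at 37 deg C, with a 12 min room-temperature detection step.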
# mIDH1 inhibitor: inhibitors of human mutant IDH1 R132H | actives 0.093% (n = 390,000) | Potency, µM (top dose mostly 76.6 µM), for the others: at the highest dose activity change, negative = inhibition, actives largely listed as inhibitors | O75874 | IDH1-R132H enzyme, NADPH consumption, diaphorase/resazurin fluorescence; further: on the % scale 0 is the no-effect control and ±100 the full control effect; nearly all actives have a fitted effect of over 65% in size
# Target sequence (O75874 whole entry R132H, stated change not applied): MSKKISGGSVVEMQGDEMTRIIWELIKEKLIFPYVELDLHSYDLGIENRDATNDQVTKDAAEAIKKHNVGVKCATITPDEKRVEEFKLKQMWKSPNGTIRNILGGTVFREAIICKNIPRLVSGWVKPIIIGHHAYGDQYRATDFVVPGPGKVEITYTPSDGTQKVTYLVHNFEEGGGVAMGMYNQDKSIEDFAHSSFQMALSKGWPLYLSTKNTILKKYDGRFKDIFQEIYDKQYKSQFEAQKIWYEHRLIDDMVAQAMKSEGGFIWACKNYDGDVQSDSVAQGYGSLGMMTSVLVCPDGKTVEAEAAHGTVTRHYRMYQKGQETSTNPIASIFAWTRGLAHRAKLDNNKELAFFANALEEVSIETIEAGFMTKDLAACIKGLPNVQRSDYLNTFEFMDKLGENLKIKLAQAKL
#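 IDH1-R132H (0.5 ug/mL) preincubated 30 min with compound, then NADPH (0.016 mM) and alpha-KG (2 mM) added; 80 min at RT, pH 7.5. Remaining NADPH coupled via diaphorase/resazurin to fluorescence (540/590 nm); concentration-response curves normalized to no-enzyme control.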
# GLP-1R agonist: GLP-1 receptor (human) agonism | P43220 | HEK293 GLP-1R CRE-luciferase, luminescence, 4-6 h; cells express a hypersensitive GLP-1R form | Potency, µM (top dose mostly 45.6 µM), inactives show at the top dose activation, most hits filed as activators | actives 0.007% (n = 380,000) | AID 624172; further: % of control where 0% means no effect
# rTrxR1 inhibitor: inhibitors of rat thioredoxin reductase 1; O89049; Potency, µM (highest dose often 114 µM), for the others: at the highest dose activity change, negative = inhibition, most hits filed as inhibitors; actives 1% (n = 390,000); recombinant rTrxR1, NADPH fluorescence consumption, selenite substrate; further: on the % scale 0 is the no-effect control and ±100 the full control effect; nearly all actives have a fitted effect of over 65% in size
#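 Rat TrxR1 (90 nM in the dispensed reagent) was pre-reduced with 400 uM NADPH for 5 min at room temperature, then incubated with compound for 15 min. After 400 uM selenite was added, NADPH fluorescence (Ex 340/Em 450 nm) was followed for 8 min.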
# TrxR1 substrate: rat thioredoxin reductase 1 substrate activity; actives 0.01% (n = 390,000); Potency, µM (titrated, usually from 114 µM), without a hit: top-dose activity change, negative = substrate turnover; purified TrxR1 substrate turnover, NADPH consumption readout; O89049; further: on the % scale 0 is the no-effect control and ±100 the full control effect; nearly all actives have a fitted effect of over 50% in size
#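 Rat TrxR1, dispensed at 90 nM, was prereduced with 400 uM NADPH (final) for 5 min at ~22 deg C, then incubated with compound 15 min before 400 uM selenite. A first-read NADPH fluorescence drop versus no-compound background flagged substrates.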
# GLP1R cytotox: cytotoxic in the GLP-1 receptor inverse agonist counter-screen. Potency, µM (doses to about 38.3 µM), without a hit: top-dose activity change, negative = inhibition, hits mostly inhibitors. HEK293 cAMP-luciferase reporter cells, luminescence, 24 h. actives 0.13% (n = 410,000);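 further: loss of luciferase light is scored as toxicity; on the % scale 0 is the no-effect control and ±100 the full control effect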
#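 To flag toxic compounds, the library was rerun on cells for 24 hr at 37 deg C and 5% CO2. Viability-linked luminescence was captured 12 min after adding luciferase detection reagent.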
# An asterisk follows results filed as active; i = inactive; u = inconclusive; x = no result shown; [ ] = remark or other dose. Hits are enriched below; roughly 2.7% of the tested compounds scored in any of these assays. The call rests on the fitted dose curve; in most records, active means well fitted curve in the direction sought with a large enough effect; inconclusive means small, poorly fitted or top-dose-only effect, or another doubt; inactive means no such curve, though single readings can be large; an effect the other way counts as inactive or inconclusive. Potency means the concentration at half of the fitted maximal effect.
SMILES,GLP-1R inv ag,mIDH1 inhibitor,GLP-1R agonist,rTrxR1 inhibitor,TrxR1 substrate,GLP1R cytotox
Clc1ccc(CSc2nnc(-c3cccnc3)n2Cc2ccco2)c(Cl)c1,u,2%,5%,40µM*,-10%,-16%
Cc1cccc2cc(CN(CC3CCCO3)C(=O)c3ccco3)c(=O)[nH]c12 (configuration not stated),3%,10%,4%,16µM*,9%,-21%
COc1ccccc1CNC(=O)C1(NC(=O)Nc2ccc(C)cc2)CCCCC1,8.9µM*,-3%,-8%,1%[57.1 µM],-2%[57.1 µM],-7%
CN(C)S(=O)(=O)c1cccc(NC(=S)NC(=O)C2CCCCC2)c1,u,5%,2%,-22%,-1%,-1%
CC(Nc1ccc(-c2nc(-c3ccccn3)no2)cc1[N+](=O)[O-])c1ccccc1 (configuration not stated),9%,15%,x,1%,-2%,-8%
CCOc1cc(-c2ccc3c(c2)OCO3)cc(=[O+]CC)c2c(C)oc(C)c12,x,x,x,u,-6%,x
Cc1cccc(CN2C(=O)c3ccccc3S(=O)(=O)c3ccc(C(=O)N4CCN(c5cc(C)ccc5C)CC4)cc32)c1,u,11%,-2%,31%,5%,-6%
CN1CCN(c2ccc(CNS(=O)(=O)c3ccc(F)cc3Cl)cc2)CC1,u,-2%,-2%,23%,3%,20%
Cc1ccc(C)c2c1c1ccccc1n2C,5%,1%,11%,14%[57.1 µM],6%[57.1 µM],2%
CCCn1nnc(NC(=O)c2ccc(-c3cccc(Cl)c3)o2)n1,-28%,-1%,-3%,-14%,9%,u
O=C(Nc1ccc(F)cc1)C(NC1CCCCC1)c1ccccc1 (configuration not stated),7.9µM*,-3%,8%,37%[57.1 µM],13%[57.1 µM],19%
Cc1ccc(S(=O)(=O)N2CCN(c3nc(-n4ccnc4)nc4ccccc34)CC2)cc1,x,x,x,23%,22%,x
Cc1[nH]n(-c2ccccc2)c(=O)c1/C=N/NC(=O)c1cccc(F)c1,7.9µM*,6%,0%,-5%,-10%,-16%
COc1ccc(C#Cc2cnc(Cl)c3cncnc23)cc1OC,x,x,x,-18%,12%,x
COc1ccc(C)cc1NC(=O)c1cc(S(=O)(=O)N2CCCCC2)c[nH]1,-4%,2%,x,5%,-1%,3%
CCOC(=O)C(=O)NNc1ccc(F)cc1,0.89µM*,1%,-4%,5%[57.1 µM],7%[57.1 µM],-28%
Cc1cccc(NC(=O)/C(=C\c2ccco2)NC(=O)c2cccs2)c1,0%,-1%,-6%,40µM*,-7%,-21%
CCN(c1ccccc1)S(=O)(=O)c1ccc(NCC2COc3ccccc3O2)nc1 (configuration not stated),5µM*,2%,5%,16%,-1%,-9%
COc1cccc(NC(=O)CSc2nnc(-c3ccoc3C)n2-c2ccccc2)c1,11µM*,2%,4%,-17%,-3%,2%
CC(C)C(=O)Nc1nc2c(ncn2[C@H]2CC(O)[C@@H](CO)O2)c(=O)[nH]1 (some centres not stated),x,x,x,5%,-5%,x
CC12CCC(C(=O)N3CCc4ccccc43)(CC1=O)C2(C)C (configuration not stated),13µM*,1%,0%,-6%,-7%,-3%
COc1ccc(N2Cc3cccc(C(=O)Nc4ccc(C(C)C)cc4)c3C2=O)cc1,-3%,x,x,1%,-5%,4%
CCCCCC(=O)N1C[C@H](n2cc(COC(=O)c3ccccc3)nn2)[C@@H](O)C[C@@H]1c1ccc(C)cc1,10µM*,4%,-4%,x,x,-14%
Cc1ccc(C(=O)CCNc2ccc(Br)cc2)o1,-16%,3%,11%,-33%,-2%[57.1 µM],-11%
O=C1c2oc3ccccc3c(=O)c2C(c2ccc(O)cc2)N1Cc1ccc2c(c1)OCO2 (configuration not stated),9%,4%,x,-6%[57.1 µM],-13%[57.1 µM],25%
SMILES,GLP-1R inv ag,mIDH1 inhibitor,GLP-1R agonist,rTrxR1 inhibitor,TrxR1 substrate,GLP1R cytotox
O=C(NCC(c1cccnc1)N1CCc2ccccc2C1)C(=O)Nc1ccc(F)cc1F (configuration not stated),u,9%,x,37%[11.4 µM],-4%,1%
C[C@@H]1CN([C@@H](C)CO)C(=O)c2ccccc2-c2ccccc2CO[C@@H]1CN(C)S(=O)(=O)c1ccc(C(F)(F)F)cc1,10µM*,-5%,10%,x,x,-42%
Cc1ccccc1C(=O)Nc1nnc(-c2ccncc2)o1,10%[7.66 µM],12%,0%,4%[57.1 µM],5%[57.1 µM],2%[7.66 µM]
CCCCS(=O)(=O)c1oc(-c2ccc(F)cc2)nc1S(=O)(=O)c1ccccc1,u,14%,x,1.1µM*,-3%,u
O=C1[C@@H]2C(c3cccnc3)=NO[C@@H]2C(=O)N1c1ccc(Br)cc1,26%,3%,-7%,28µM*,6%[57.1 µM],11%
CCCCCC1CC1C(=O)N/N=C/c1ccc(N(C)C)cc1 (configuration not stated),7.9µM*,0%,12%,-14%,16%,-7%
CC1CCN(Cc2c(C(=O)N/N=C/c3cc(Cl)ccc3O)nnn2-c2nonc2N)CC1,u,-1%,2%,14%,2%,-6%
Cc1ccc(C(=O)C(C)OC(=O)C2CCN(c3ccc(C(F)(F)F)cn3)CC2)cc1 (configuration not stated),10µM*,1%,10%,-4%,-10%,7%
CC(=O)N1CCCc2cc(S(=O)(=O)N(C)CC(=O)Nc3cccc(Cl)c3C)ccc21,-15%,45%,x,15%[57.1 µM],0%[57.1 µM],-11%
CC1CCN(CCCCOc2ccc(C(C)(C)C)cc2)CC1,u,-2%,-4%,9%,4%,-24%
Cc1ccc(NC(=O)c2cc(S(=O)(=O)NCCC3=CCCCC3)ccc2F)cc1F,2µM*,0%,1%,21%[57.1 µM],-8%[57.1 µM],-11%
CS(=O)(=O)c1ccc(Cl)c(NC(=O)CCl)c1,3%,6%,0%,13µM*,4%[57.1 µM],u
CCOc1ccc(OCCNC(=O)c2cc(C3CC3)nc3c2cnn3C(C)C)cc1,8.9µM*,2%,1%,-6%,-11%,-10%
